Among all 2,000 compounds or so, about 15 (0.8%) showed an effect of 50% or more. The sample holds strong results, similar compounds and a random draw of the others, so the mix is not that of the screen. Where a SMILES comes first, the peptide text is derived from it. [ ]: non-standard residue; d: D form. pGlu = O=C1CC[C@@H](C(=O)O)N1; Thz = O=C(O)[C@@H]1CSCN1
The compounds below were run on Balamuthia mandrillaris (ATCC PRA-291) trophozoites, axenic culture (assay: primary screen, percent inhibition; higher = more effect of the substance). Settings: 20 µM.
Method: Screening of a clinically approved library of compounds, compiled by the Small Molecule Discovery Center (SMDC) at the UCSF, was completed at 20 µM in 0.2% DMSO. All 2,177 drugs in the library were stored as 10 mM stocks dissolved in 100% DMSO (Sigma-Aldrich) at −20°C. B. mandrillaris amoebae were resuspended in axenic medium and distributed into opaque 384-well plates (Corning) at a density of 3,000 amoebae per well using a BioMek NX liquid handler. Negative-control wells were treated with vehicle only (0.2% DMSO in axenic medium), and positive-control wells simulating total destruction of amoebae were seeded with amoeba lysate generated by 3 consecutive freeze-thaw cycles. Following 72 h of incubation, 30 µl of CellTiter Glo reagent (CTG; Promega) was added to each well. The luminescence was measured with a Promega GloMax-Multi+ plate reader at 2, 4, and 8 h after CTG addition. […] The B-score, representing a plate-based statistical approach for correcting row, column, and edge effects, was also calculated for each compound in the library (75).
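Note: 0% = vehicle wells and 100% = lysate wells.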

Compared with `O=C(O)[C@H](CC(=O)N1C[C@H]2CCCC[C@H]2C1)Cc1ccccc1`, `CN1C2C[C@@H](OC(=O)[C@H](CO)c3ccccc3)CC1[C@@H]1O[C@H]21` is lower in “% Inhibition” value: 22.1% for the first, 0.52% for the second.

Going from `CN1CCN(C(=O)O[C@H]2c3nccnc3C(=O)N2c2ccc(Cl)cn2)CC1` to `Cc1c(NC(=O)c2cccnc2)c(=O)n(-c2ccccc2)n1C`, the “% Inhibition” value rises from 9.05% to 70.2%.

Going from `C1CCN2C[C@@H]3C[C@H](CN4CCCC[C@@H]34)[C@H]2C1` to `C=CC[C@]1(O)CC[C@H]2[C@@H]3CCC4=CCCC[C@@H]4[C@H]3CC[C@@]21C`, the “% Inhibition” value rises from -35.5% to 5.59%.

Compared with `O=C(O)C1=C(CSc2nnnn2CS(=O)(=O)O)CS[C@@H]2C(NC(=O)[C@H](O)c3ccccc3)C(=O)N12` (some centres unmarked), `CCN1CCN(C(=O)N[C@@H](C(=O)N[C@@H]2C(=O)N3C(C(=O)O)=C(CSc4nnnn4C)CS[C@H]23)c2ccc(O)cc2)C(=O)C1=O` is higher in “% Inhibition” value: 15.1% for the first, 19.8% for the second.

Going from `CCCCCCCCCCOc1cc2c(O)c(C(=O)OCC)cnc2cc1OCC` to `COc1cc2nc(N(C)CCCNC(=O)C3CCCO3)nc(N)c2cc1OC` (centres unmarked), the “% Inhibition” value rises from -12.8% to 24.3%.

Compared with `C=CCNc1nc(NCC=C)nc(N2CCN(C(c3ccc(F)cc3)c3ccc(F)cc3)CC2)n1`, `Cc1nnc2n1-c1ccc(Cl)cc1C(c1ccccc1)=NC2` is lower in “% Inhibition” value: 13.4% for the first, -8.66% for the second.

First: CC1=C(CC(=O)O)c2cc(F)ccc2/C1=C\c1ccc(S(C)(=O)=O)cc1
Second: Cc1ccc(-c2cc(C(F)(F)F)nn2-c2ccc(S(N)(=O)=O)cc2)cc1
The “% Inhibition” value of the first is lower: 12.2% for the first, 20.5% for the second.

Going from `CO/N=C(\C(=O)NC1C(=O)N2C(C(=O)OCOC(=O)C(C)(C)C)=C(/C=C\c3scnc3C)CSC12)c1csc(N)n1` (centres unmarked) to `C=CC1=C(C(=O)O)N2C(=O)[C@@H](NC(=O)/C(=N\OCC(=O)O)c3csc(N)n3)[C@H]2SC1`, the “% Inhibition” value rises from -4.68% to 6.01%.

First: C[C@H]1[C@@H](OC(=O)CCC(=O)O)O[C@@H]2O[C@]3(C)CC[C@H]4[C@H](C)CC[C@@H]1[C@@]24OO3
Second: C[C@H]1[C@H](OC(=O)CCC(=O)O)O[C@@H]2O[C@@]3(C)CC[C@H]4[C@H](C)CC[C@@H]1[C@@]24OO3
The “% Inhibition” value of the first is lower: 52.3% for the first, 56.1% for the second.

Compared with `CO[C@H]1O[C@@H]2O[C@@]3(C)CC[C@H]4[C@H](C)CC[C@@H]([C@H]1C)[C@@]24OO3`, `COC1O[C@@H]2O[C@@]3(C)CC[C@H]4[C@H](C)CC[C@@H]([C@H]1C)[C@@]24OO3` (some centres unmarked) is lower in “% Inhibition” value: 48.7% for the first, -11.8% for the second.

Going from `C[C@@H]1CC[C@H]2[C@@H](C)C(=O)O[C@@H]3O[C@@]4(C)CC[C@@H]1[C@]32OO4` to `C[C@@H]1CC[C@H]2[C@@H](C)C(O)O[C@@H]3O[C@@]4(C)CC[C@@H]1[C@]32OO4` (some centres unmarked), the “% Inhibition” value rises from 54.5% to 56.5%.

Compared with `CC(=O)[C@H]1CC[C@H]2[C@@H]3CC=C4C[C@@H](OC(=O)CCC(=O)O)CC[C@]4(C)[C@H]3CC[C@]12C`, `C[C@]12CCC3c4ccc(O)cc4CCC3C1CCC2=O` (some centres unmarked) is lower in “% Inhibition” value: -6.88% for the first, -7.91% for the second.

Compared with `CC1(C)C(C=C(Cl)Cl)C1C(=O)OCc1cccc(Oc2ccccc2)c1` (centres unmarked), `C[N+]1(C)C2CC(OC(=O)[C@@H](CO)c3ccccc3)CC1C1OC12` (some centres unmarked) is higher in “% Inhibition” value: 13.4% for the first, 15.9% for the second.

Going from `CC(C)C[C@H](NC(=O)[C@@H](Cc1c[nH]c2ccccc12)NC(=O)[C@H](Cc1ccc(O)cc1)NC(=O)[C@H](CO)NC(=O)[C@H](Cc1c[nH]c2ccccc12)NC(=O)[C@H](Cc1c[nH]cn1)NC(=O)[C@@H]1CCC(=O)N1)C(=O)N[C@@H](CCCN=C(N)N)C(=O)N1CCC[C@H]1C(=O)NCC(N)=O` to `COc1ccc(CC2c3cc(OC)c(OC)cc3CC[N+]2(C)CCC(=O)OCCCCCOC(=O)CC[N+]2(C)CCc3cc(OC)c(OC)cc3C2Cc2ccc(OC)c(OC)c2)cc1OC` (centres unmarked) [756849-L2], the “% Inhibition” value rises from 9.31% to 13.9%.

Going from `O=C(O)CCCCC(=O)O` to `O=C(O)CCCO`, the “% Inhibition” value falls from 25.4% to 19%.

Going from `CC(=O)OCC(COC(C)=O)OC(C)=O` to `C[N+](C)(C)CCOC(N)=O`, the “% Inhibition” value falls from -1.82% to -7.4%.

Compared with `C[C@@H]1[C@H](O)[C@@H](C)/C=C/C=C/C=C/C=C/C=C/C=C/C=C/[C@H](O[C@@H]2O[C@H](C)[C@@H](O)[C@H](N)[C@@H]2O)C[C@@H]2O[C@](O)(C[C@@H](O)C[C@@H](O)[C@H](O)CC[C@@H](O)C[C@@H](O)CC(=O)O[C@H]1C)C[C@H](O)[C@H]2C(=O)O`, `CO[C@H]1/C=C/O[C@@]2(C)Oc3c(C)c(O)c4c(O)c(c(/C=N\N5CCN(C)CC5)c(O)c4c3C2=O)NC(=O)/C(C)=C\C=C\C(C)[C@H](O)[C@@H](C)[C@@H](O)[C@@H](C)[C@@H](OC(C)=O)[C@@H]1C` (some centres unmarked) is higher in “% Inhibition” value: 25.1% for the first, 30.6% for the second.

Going from `Cc1c(NC(C)C)c(=O)n(-c2ccccc2)n1C` to `Cc1c(N(C)C)c(=O)n(-c2ccccc2)n1C`, the “% Inhibition” value rises from -7.04% to 29.7%.

Compared with `NCCCC(N)C(=O)O` (centres unmarked) [131504-L4], `O=C(O)CCCc1ccc(N(CCCl)CCCl)cc1` is lower in “% Inhibition” value: 14.1% for the first, -32.3% for the second.

Compared with `CO/N=C(/C(=O)NC1C(=O)N2C(C(=O)O)=C(COC(N)=O)CSC12)c1ccco1` (centres unmarked), `C=CCN1CC[C@]23c4c5ccc(O)c4OC2C(=O)CC[C@@]3(O)[C@H]1C5` (some centres unmarked) is lower in “% Inhibition” value: 41.1% for the first, 29.3% for the second.

Compared with `O=C1CC[C@@H](C(=O)N2CSC[C@H]2C(=O)O)N1` ([pGlu]-[Thz]-OH), `CC[C@@H](C(N)=O)N1CCCC1=O` is lower in “% Inhibition” value: 16.6% for the first, 13.9% for the second.

Compared with `CNC1(c2ccccc2Cl)CCCCC1=O` (centres unmarked), `Clc1ccccc1CN1CCc2sccc2C1` is higher in “% Inhibition” value: 1.15% for the first, 30.2% for the second.

Going from `NC[C@H](O)c1ccc(O)c(O)c1` [130720-L3] to `CNCCCC12CCC(c3ccccc31)c1ccccc12`, the “% Inhibition” value rises from 14.8% to 15.2%.

First: CC1(C)O[C@]2(C)CC[C@H]1CC2
Second: CC(C)(C)NC[C@H](O)COc1nsnc1N1CCOCC1
The “% Inhibition” value of the first is higher: 17.9% for the first, -3.01% for the second.

First: Cn1c(=O)c2nc[nH]c2n(C)c1=O [88704-L9]
Second: CCC1(CC)C(=O)C=CNC1=O
The “% Inhibition” value of the first is lower: 8.85% for the first, 27.7% for the second.

Source: article PMC6212833
